This passage reports inhibition results from PubChem BioAssay AID624255 (Broad Institute, 2012).

The campaign covered roughly 77,000 compounds. About 4,600 (6%) were called active. Another 1% or so got no clear call; they are omitted.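 The calls were made as follows: active = mean inhibition above about 93%, with at least 55% of replicates each passing it (limit read from the data, passing the limit was not always enough); inconclusive = only one of those two conditions holds; inactive = neither condition holds.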 The sample as a whole holds a higher share of actives than the screen did.

A short description of the experiment: growth inhibition of T. cruzi in host fibroblasts – cell-based, beta-gal Tulahuen parasites, NIH3T3 host, luminescence, primary screen (AID 624255). The following applies: T. cruzi beta-gal in NIH3T3, GalScreen luminescence, 90 h; at 8.34 µM; hits give high values.
On to `CO[C@@H]1CN(C)C(=O)c2ccc(NS(=O)(=O)c3ccc(C)cc3)cc2OC[C@@H](C)N(Cc2nccs2)C[C@H]1C`, for which the inhibition was 41.1% (inactive).

In the case of `O=C([C@@H]1[C@@H](CO)[C@@H]2Cn3c(ccc(-c4ccccc4F)c3=O)[C@H]1N2C(=O)C1CCC1)N1CCCCC1`, the inhibition was -49% (inactive).

Take `C/C=C/c1ccc2c(c1)O[C@@H](CN(C)C(=O)c1ccccn1)[C@H](C)CN([C@@H](C)CO)S2(=O)=O`: the inhibition is 11.4% (inactive).

With `C[C@H]1CN([C@@H](C)CO)C(=O)c2cc(NC(=O)C3CC3)ccc2O[C@@H]1CN(C)Cc1ccc(Oc2ccccc2)cc1`, the inhibition is 66.9% (inactive).

As to `C[C@@H]1CN([C@H](C)CO)S(=O)(=O)c2ccc(-c3ccccc3)cc2O[C@@H]1CN(C)C(=O)C1CC1`, the inhibition is 84.2% (inactive).

Consider `COc1ccccc1C#Cc1cnc2c(c1)C(=O)N([C@@H](C)CO)C[C@@H](C)[C@@H](CN(C)C(=O)CN(C)C)O2`, for which the inhibition was -91.1% (inactive).

For `CCCN(C)C[C@@H]1Oc2cc(C#Cc3ccc(F)cc3)ccc2S(=O)(=O)N([C@H](C)CO)C[C@H]1C`, the inhibition is 100% (active).

As for `Cc1ccc(S(=O)(=O)N[C@H]2CC[C@@H](CC(=O)NCc3ccc(Cl)c(Cl)c3)O[C@H]2CO)cc1`, the inhibition was 64.8% (inactive).

As to `C[C@H]1CN([C@@H](C)CO)C(=O)c2cc(NS(=O)(=O)c3cn(C)cn3)ccc2O[C@H]1CN(C)CC1CCCCC1`, the inhibition was 3.71% (inactive).

Take `O=C(C1CCCC1)N1CCCCN2[C@@H](CO)[C@H](c3ccc(-c4cccc(F)c4)cc3)[C@@H]2C1`: the inhibition was 111% (active).

For the compound `CN1c2ccc(C#Cc3cccnc3)cc2[C@@H]2[C@@H](CCN2S(=O)(=O)c2ccccc2)[C@H]1CO`, the inhibition was 89.6% (inactive).

With `C[C@@H]1CN([C@@H](C)CO)S(=O)(=O)c2ccc(C#Cc3ccc(F)cc3)cc2O[C@@H]1CN(C)CC1CC1`, the inhibition is 11.3% (inactive).

With `C[C@@H]1CN([C@@H](C)CO)C(=O)c2cc(NC(=O)C3CCCCC3)ccc2O[C@@H](C)CCCCO[C@H]1CN(C)C(=O)CCC(F)(F)F`, the inhibition was 29.9% (inactive).

Consider `CN1C(=O)c2cc(NC(=O)c3cnccn3)ccc2OC[C@@H]2O[C@@H](CC(=O)N[C@H]3CCN(Cc4ccccc4)C3)CC[C@H]21`, for which the inhibition is 109% (active).

Consider `C[C@H](CO)N1C[C@H](C)[C@H](CN(C)Cc2ccc(-c3ccccc3)cc2)Oc2ccc(NC(=O)Nc3ccc(F)cc3)cc2CC1=O`, for which the inhibition is 100% (active).

For `C[C@H](O)C#Cc1ccc2c(c1)O[C@@H](CN(C)C(=O)C1CC1)[C@H](C)CN([C@H](C)CO)S2(=O)=O`, the inhibition was -20.8% (inactive).

As for `COCC(=O)Nc1ccc2c(c1)OC[C@H](C)N(C(=O)c1ccccn1)C[C@@H](C)[C@H](OC)CN(C)C2=O`, the inhibition is 26.6% (inactive).

Turning to `CCC(=O)N(C)C[C@H]1Oc2cc(-c3ccccc3F)ccc2S(=O)(=O)N([C@H](C)CO)C[C@@H]1C`, the inhibition is 81.3% (inactive).

`COc1cccc(S(=O)(=O)N2C[C@H](O)COC[C@H]3O[C@@H](CC(=O)N4CCN(c5ccccc5)CC4)CC[C@@H]32)c1`: the inhibition is 12.2% (inactive).

With `O=C(CN1CCOCC1)N1CCCCN2[C@H](C1)[C@H](c1ccc(-c3ccccc3F)cc1)[C@@H]2CO`, the inhibition is 26.1% (inactive).

With `C[C@@H]1CN([C@@H](C)CO)S(=O)(=O)c2ccc(C#Cc3ccccc3)cc2O[C@@H]1CN(C)C(=O)Nc1ccccc1`, the inhibition was 113% (active).

As to `COc1ccc(NC(=O)N(C)C[C@@H]2Oc3c(NC(=O)NC4CCCCC4)cccc3C(=O)N([C@H](C)CO)C[C@H]2C)cc1`, the inhibition was 2.44% (inactive).

With `C[C@@H]1CN([C@H](C)CO)S(=O)(=O)c2ccc(C#CCC3CCCC3)cc2O[C@H]1CN(C)C(=O)CC1CC1`, the inhibition was 119% (active).

Regarding `COc1ccc(NC(=O)N(C)C[C@H]2OCCCC[C@@H](C)Oc3ccc(NC(=O)Nc4ccc5c(c4)OCO5)cc3C(=O)N([C@H](C)CO)C[C@@H]2C)cc1`, the inhibition is 9.34% (inactive).

Consider `CO[C@@H]1CN(C)C(=O)c2ccc(NC(=O)Nc3ccccc3)cc2OC[C@@H](C)N(C(=O)CN(C)C)C[C@H]1C`, for which the inhibition was -44.4% (inactive).

With `N#C[C@@H]1[C@@H](c2ccc(C#Cc3cccc(F)c3)cc2)[C@@H](CO)N1C(=O)C1CCC1`, the inhibition is 101% (active).

Take `CCCNC(=O)[C@H]1[C@H](CO)[C@H]2Cn3c(ccc(-c4cccc(F)c4)c3=O)[C@@H]1N2C(=O)CC`: the inhibition is 1.74% (inactive).

With `CCCNC(=O)c1cc2c(c(-c3cccc(-c4ccc(F)cc4)c3)n1)[C@@H](CCO)N([S@](=O)C(C)(C)C)C2`, the inhibition is 87.5% (inactive).

As for `CO[C@H]1CN(C)C(=O)c2cc(NS(C)(=O)=O)ccc2OC[C@@H](C)N(C)C[C@@H]1C`, the inhibition was 13.7% (inactive).

Take `Cn1cnc(S(=O)(=O)N2CCCCN3[C@@H](CO)[C@@H](c4ccc(C#CC5CCCC5)cc4)[C@@H]3C2)c1`: the inhibition was 54.8% (inactive).

On to `O=C(Cc1ccncc1)Nc1ccc2c(c1)[C@@H]1C[C@H](CC(=O)N3CCCCC3)O[C@H](CO)[C@@H]1O2`, for which the inhibition is 14.2% (inactive).

Regarding `COc1ccc(-c2ccc3c(c2)[C@H]2[C@H](CCN2C(=O)C2CCOCC2)[C@H](CO)N3C)cc1`, the inhibition was 1.27% (inactive).

As to `CC=Cc1ccc2n(c1=O)C[C@@H]1[C@@H](CO)[C@H](C(=O)N(C)C)[C@H]2N1CCc1ccccc1` (mixture of isomers), the inhibition is 37% (inactive).

For `Cc1ccc(S(=O)(=O)N2C[C@H](O)COC[C@H]3O[C@H](CC(=O)N[C@H]4CCN(Cc5ccccc5)C4)CC[C@@H]32)cc1`, the inhibition was -33.7% (inactive).

Regarding `CNC(=O)C[C@H]1CC[C@@H]2[C@H](COc3ccc(NC(=O)C(C)C)cc3C(=O)N2C)O1`, the inhibition was -65% (inactive).

As to `CN1c2ccc(-c3ccccc3)cc2[C@@H]2[C@@H](CCN2C(=O)c2ccncc2)[C@@H]1CO`, the inhibition is 103% (active).

Take `CNC(=O)C[C@H]1CC[C@@H]2[C@H](COc3ccc(NC(=O)Nc4cccc(F)c4)cc3C(=O)N2C)O1`: the inhibition is 14.8% (inactive).

On to `COc1ccc(NC(=O)Nc2ccc3c(c2)C(=O)N([C@@H](C)CO)C[C@H](C)[C@@H](CN(C)Cc2ccc4c(c2)OCO4)O3)cc1`, for which the inhibition is 31.2% (inactive).

For `CCCC#Cc1ccc([C@H]2[C@@H](CO)N(C(=O)C3CC3)[C@H]2C#N)cc1`, the inhibition was 74.3% (inactive).

Turning to `N#C[C@H]1N[C@H](CO)[C@@H]1c1ccc(C#Cc2ccccc2F)cc1`, the inhibition is 24.3% (inactive).

As to `O=C([C@H]1N[C@H]2c3ccc(-c4ccccc4)c(=O)n3C[C@H]2[C@@H]1CO)N1CCOCC1`, the inhibition is -8.75% (inactive).

Consider `COc1cccc(-c2cnc3c(c2)C(=O)N([C@H](C)CO)C[C@H](C)[C@H](CN(C)S(=O)(=O)c2cccc(F)c2)O3)c1`, for which the inhibition was 62.3% (inactive).

For `COc1cccc(CNC(=O)c2cc3c(c(-c4cccc(-c5ccc(C#N)cc5)c4)n2)[C@@H](CCO)N([S@](=O)C(C)(C)C)C3)c1`, the inhibition is 84.2% (inactive).

Regarding `Cc1noc(C)c1S(=O)(=O)Nc1ccc2c(c1)C(=O)N([C@@H](C)CO)C[C@@H](C)[C@H](CN(C)C(=O)Nc1cccc3ccccc13)OCCCC[C@H](C)O2`, the inhibition was 72.3% (inactive).

For the compound `CC(C)NC(=O)Nc1ccc2c(c1)C(=O)N([C@H](C)CO)C[C@@H](C)[C@@H](CN(C)S(=O)(=O)c1ccc(Cl)cc1)OCCCC[C@H](C)O2`, the inhibition is 55% (inactive).

For the compound `O=C(c1cccc(F)c1)N1CC[C@@H]2[C@@H](CO)Nc3ccc(C#Cc4cccc(F)c4)cc3[C@@H]21`, the inhibition is 110% (active).

`O=S(=O)(NCC[C@H]1CC[C@@H](NS(=O)(=O)c2cccc(Cl)c2)[C@@H](CO)O1)c1cccc(F)c1`: the inhibition was 11.3% (inactive).

As to `CC(C)NC(=O)Nc1ccc2c(c1)C(=O)N(C)[C@H]1CC[C@H](CC(=O)NCC3CCCCC3)O[C@@H]1CO2`, the inhibition was 22.4% (inactive).

As for `CN(C)CC#Cc1ccc([C@H]2[C@@H](CO)N(C(=O)C3CCC3)[C@H]2C#N)cc1`, the inhibition is 69.2% (inactive).

On to `CCC(=O)NC[C@H]1[C@@H](c2ccc(C3=CCCC3)cc2)[C@@H](CO)N1C(=O)C1CC1`, for which the inhibition was 21.5% (inactive).

`Cc1cccc(S(=O)(=O)N2CC[C@@H]3[C@H]2c2cc(C#Cc4ccccc4F)ccc2N[C@@H]3CO)c1`: the inhibition was 62.9% (inactive).

As to `CN1c2ccc(-c3ccc(C#N)cc3)cc2[C@@H]2[C@@H](CCN2S(=O)(=O)c2cccc(F)c2)[C@@H]1CO`, the inhibition is 72.5% (inactive).

Turning to `O=C(Nc1ccc(C(F)(F)F)cc1)N[C@@H]1CC[C@@H](CCNC(=O)c2ccccc2F)O[C@H]1CO`, the inhibition is 57.5% (inactive).

In the case of `OC[C@H]1[C@H](c2ccc(-c3cccnc3)cc2)[C@H]2CN(Cc3ccccn3)CCCCN21`, the inhibition was 79.7% (inactive).

Consider `O=C(c1cccc(F)c1)N1CCCCN2[C@@H](CO)[C@H](c3ccc(-c4cncnc4)cc3)[C@@H]2C1`, for which the inhibition is 83.5% (inactive).

Turning to `C[C@@H]1CN([C@@H](C)CO)C(=O)CCCn2cc(nn2)CO[C@@H]1CN(C)S(=O)(=O)c1ccccc1F`, the inhibition is 112% (active).

On to `C[C@@H](O)C#Cc1ccc([C@H]2[C@H]3CN(C(=O)c4ccc5c(c4)OCO5)CCCCN3[C@H]2CO)cc1`, for which the inhibition was 26% (inactive).

As to `CCC(=O)Nc1ccc2c(c1)C(=O)N(C)[C@@H]1CC[C@@H](CC(=O)N[C@@H](C)c3ccccc3)O[C@@H]1CO2`, the inhibition was 29.7% (inactive).

Consider `O=C(c1cccnc1)N1C[C@H]2[C@@H](c3ccccc31)[C@H](CO)N2C(=O)C1CCCCC1`, for which the inhibition is 19.5% (inactive).

Turning to `C[C@@H]1CN([C@@H](C)CO)S(=O)(=O)c2ccc(-c3cncnc3)cc2O[C@@H]1CN(C)C(=O)C1CC1`, the inhibition was 21.1% (inactive).

In the case of `CC(C)CC#Cc1ccc2c(c1)O[C@H](CN(C)C(=O)C1CC1)[C@@H](C)CN([C@@H](C)CO)S2(=O)=O`, the inhibition is 115% (active).

For orientation: inhibition means the drop in the measured response relative to a control, in per cent.
